# Several values for one entry are separate records, joined by “and”; a condition that tells them apart may be missing. Equal values may be shown once. Records with an inconclusive call do not appear. Where a call stands in place of a potency, no number is given. Activity calls are given as the source filed them. Unless noted, calls come from the whole dose curve; as a rule, active = well fitted curve in the direction sought with a large enough effect; inconclusive = small, poorly fitted or top-dose-only effect, or another doubt; inactive = no such curve, though single readings can be large; an effect the other way counts as inactive or inconclusive.
# Experiments:
# [1] = target: Cytochrome P450 2D6 (Homo sapiens) (UniProt P10635); assay: Cytochrome P450 family 2 subfamily D member 6 (CYP2D6) small molecule antagonists: luciferase biochemical (cell-free) qHTS assay (AID 1645840; active = well fitted curve in the direction sought with a large enough effect in the repeat runs; an effect the other way counts as inactive or inconclusive; note: nearly all actives have a fitted effect of over 55% in size; note: potency is the fitted concentration of half-maximal effect)
# Cytochrome P450 2D6 (Homo sapiens), sequence (P10635 whole entry, looked up): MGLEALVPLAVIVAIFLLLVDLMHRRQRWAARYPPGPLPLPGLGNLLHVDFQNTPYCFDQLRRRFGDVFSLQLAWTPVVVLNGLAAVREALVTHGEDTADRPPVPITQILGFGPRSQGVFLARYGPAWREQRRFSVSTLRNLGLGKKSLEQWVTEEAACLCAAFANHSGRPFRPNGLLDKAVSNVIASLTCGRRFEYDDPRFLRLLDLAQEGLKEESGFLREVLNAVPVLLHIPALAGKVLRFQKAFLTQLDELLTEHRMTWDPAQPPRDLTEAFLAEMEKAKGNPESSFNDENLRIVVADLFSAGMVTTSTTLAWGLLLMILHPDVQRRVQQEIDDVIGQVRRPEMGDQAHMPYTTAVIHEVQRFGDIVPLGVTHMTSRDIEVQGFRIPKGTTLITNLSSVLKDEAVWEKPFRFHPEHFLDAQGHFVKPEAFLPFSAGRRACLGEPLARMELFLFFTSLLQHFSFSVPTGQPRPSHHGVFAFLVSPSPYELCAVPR
# Method in brief: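 P450-Glo luminescent screen: recombinant CYP2D6 enzyme–proluciferin substrate mix preincubated with compound 10 min at room temperature, then NADPH regeneration added for 1 h at room temperature. Detection reagent added for 20 min; luciferin light read as relative luminescence units.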
# [2] = target: Cytochrome P450 2C9 (Homo sapiens) (UniProt P11712); assay: Cytochrome P450 family 2 subfamily C member 9 (CYP2C9) small molecule antagonists: luciferase biochemical (cell-free) qHTS assay (AID 1645842; active = well fitted curve in the direction sought with a large enough effect in the repeat runs; an effect the other way counts as inactive or inconclusive; note: nearly all actives have a fitted effect of over 55% in size; note: potency is the fitted concentration of half-maximal effect)
# Cytochrome P450 2C9 (Homo sapiens), sequence (P11712 whole entry, looked up): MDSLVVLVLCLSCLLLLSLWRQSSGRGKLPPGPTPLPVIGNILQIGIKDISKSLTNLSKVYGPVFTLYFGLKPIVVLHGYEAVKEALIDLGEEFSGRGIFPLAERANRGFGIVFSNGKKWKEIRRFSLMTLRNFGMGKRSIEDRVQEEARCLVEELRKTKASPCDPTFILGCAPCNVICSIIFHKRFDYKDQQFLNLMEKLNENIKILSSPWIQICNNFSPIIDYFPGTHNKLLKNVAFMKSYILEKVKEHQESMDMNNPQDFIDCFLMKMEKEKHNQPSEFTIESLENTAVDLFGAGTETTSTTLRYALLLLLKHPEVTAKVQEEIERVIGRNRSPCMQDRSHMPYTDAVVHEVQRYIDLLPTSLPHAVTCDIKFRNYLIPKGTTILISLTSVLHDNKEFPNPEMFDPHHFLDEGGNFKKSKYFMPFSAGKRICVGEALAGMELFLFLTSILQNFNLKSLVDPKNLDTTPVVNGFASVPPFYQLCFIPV
# Method in brief: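 Luminescence, after 20 min with luciferin detection reagent, reflected CYP2C9 turnover during a 1 h NADPH-driven reaction at 37C. Enzyme-substrate mix contained 0.4% bovine serum albumin and was preincubated with compound 10 min at room temperature.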
# [3] = Primary qHTS for inhibitors of nuclear receptor binding SET domain protein 2 (NSD2) in an isogenic RCH-ACV NSD2 p.E1099K mutant (9B) (AID 1645876); note: nearly all actives have a fitted effect of over 70% in size; note: potency is the fitted concentration of half-maximal effect
# [4] = Primary qHTS for inhibitors of nuclear receptor binding SET domain protein 2 (NSD2) in an RCH-ACV wild type WT cells (2C) (AID 1645877); note: nearly all actives have a fitted effect of over 70% in size; note: potency is the fitted concentration of half-maximal effect
# [5] = target: Glutathione peroxidase 1 (Homo sapiens) (UniProt P07203); assay: Primary qHTS Assay for Inhibitors of Recombinant Selenoprotein Glutathione Peroxidase 1 (GPX1) (AID 1845191); note: nearly all actives have a fitted effect of over 65% in size; note: potency is the fitted concentration of half-maximal effect
# Glutathione peroxidase 1 (Homo sapiens), sequence (P07203 whole entry, looked up): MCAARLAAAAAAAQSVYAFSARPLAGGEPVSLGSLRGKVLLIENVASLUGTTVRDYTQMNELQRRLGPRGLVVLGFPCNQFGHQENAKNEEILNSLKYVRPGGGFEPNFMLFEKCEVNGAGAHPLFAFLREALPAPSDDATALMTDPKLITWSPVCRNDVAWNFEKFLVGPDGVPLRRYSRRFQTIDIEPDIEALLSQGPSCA
# Method in brief: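 Recombinant GPX1 (10 nM final) was preincubated with compound for 30 min at room temperature, then reacted with 1 mM GSH, 0.5 mM CHP, 0.5 mM NADPH and 100 nM glutathione reductase; NADPH fluorescence (340/450 nm) was read at 0 and 15 min.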
# [6] = target: Catechol O-methyltransferase (Homo sapiens) (UniProt P21964); assay: Confirmatory Screen for Target Class Profiling of Small Molecule Inhibitors of Methyltransferases (AID 1745852); conditions: MTase-Glo luminescence, SAH detection, recombinant enzyme; measured here: COMT max response; stronger effect = lower value
# Catechol O-methyltransferase (Homo sapiens), sequence (P21964 whole entry, looked up): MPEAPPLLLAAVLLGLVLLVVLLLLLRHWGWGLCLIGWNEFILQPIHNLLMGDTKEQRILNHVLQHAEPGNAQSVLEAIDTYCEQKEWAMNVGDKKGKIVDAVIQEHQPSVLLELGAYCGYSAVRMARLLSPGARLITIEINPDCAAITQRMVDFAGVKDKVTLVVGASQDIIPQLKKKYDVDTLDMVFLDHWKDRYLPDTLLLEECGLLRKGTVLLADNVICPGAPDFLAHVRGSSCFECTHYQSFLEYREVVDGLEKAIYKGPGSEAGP
# [7] = target: Guanidinoacetate N-methyltransferase (Homo sapiens) (UniProt Q14353); assay: as above; conditions: activity change, negative = inhibition: at 57.3 µM (top of the series) unless noted
# [8] = target: Nicotinamide N-methyltransferase (Homo sapiens) (UniProt P40261); assay: as above; conditions: MTase-Glo luminescence, SAH detection, recombinant enzyme; measured here: NNMT max response; stronger effect = lower value
# Nicotinamide N-methyltransferase (Homo sapiens), sequence (P40261 whole entry, looked up): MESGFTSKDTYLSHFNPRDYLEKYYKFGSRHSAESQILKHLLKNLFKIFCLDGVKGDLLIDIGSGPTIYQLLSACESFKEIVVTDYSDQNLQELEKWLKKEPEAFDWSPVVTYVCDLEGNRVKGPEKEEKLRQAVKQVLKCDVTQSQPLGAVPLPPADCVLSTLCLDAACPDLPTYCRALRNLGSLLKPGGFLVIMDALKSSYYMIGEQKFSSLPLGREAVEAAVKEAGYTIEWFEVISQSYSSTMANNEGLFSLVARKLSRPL
# [9] = target: Phenylethanolamine N-methyltransferase (Homo sapiens) (UniProt P11086); assay: as above; conditions: MTase-Glo luminescence, SAH detection, recombinant enzyme; measured here: PNMT max response; stronger effect = lower value
# Phenylethanolamine N-methyltransferase (Homo sapiens), sequence (P11086 whole entry, looked up): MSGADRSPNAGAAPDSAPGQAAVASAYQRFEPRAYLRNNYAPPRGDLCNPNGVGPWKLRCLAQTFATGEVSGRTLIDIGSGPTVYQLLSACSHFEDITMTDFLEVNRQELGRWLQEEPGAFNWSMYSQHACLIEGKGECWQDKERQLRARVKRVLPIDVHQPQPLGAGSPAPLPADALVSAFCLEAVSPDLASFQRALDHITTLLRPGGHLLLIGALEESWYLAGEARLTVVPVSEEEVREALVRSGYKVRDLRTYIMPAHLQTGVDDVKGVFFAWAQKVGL
# [10] = NCATS anti-infectives library activity on HEK293 viability as a counter-qHTS vs the C. elegans viability qHTS (AID 1745854);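 note: HEK293 cells exposed to compounds for 24 hr before the viability read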
# Method in brief: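 HEK293 cells (1,500/well) exposed 24 hr at 37C to 1:5 titrations, up to 41.7 uM final; counter-screen to a C. elegans viability qHTS. Viability by CellTiter-Glo luminescence after 10 min at room temperature; digitonin as control.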
smiles,measurement,setting,value
COc1ccccc1Oc1ccc(N(Cc2cccnc2)S(=O)(=O)CC(F)(F)F)cc1,Potency,[1],13.5 µM (active)
same,Potency,[2],1.9 µM (active)
same,Potency,[3],inactive
same,Potency,[4],inactive
same,Potency,[5],inactive
COc1ccc(-c2ccc(-c3cn(C(=O)N4CCCCC4c4ccccc4)nn3)cc2)cc1 (configuration not stated),Potency,[1],inactive
same,Potency,[2],2.13 µM (active)
same,Potency,[3],inactive
same,Potency,[4],inactive
same,Potency,[5],inactive
Cc1nc2sc(C(=O)NCc3ccncc3)c(N)c2c(C)c1Cl,Potency,[1],2.39 µM (active)
same,Potency,[2],inactive
same,Potency,[3],inactive
same,Potency,[4],inactive
same,Potency,[5],12.8 µM (active)
CN1CCN(Cc2ccc(-c3cnc4[nH]cc(-c5ccc6[nH]ccc6c5)c4c3)cc2)CC1,Potency,[1],2.13 µM (active)
same,Potency,[2],12 µM (active)
same,Potency,[3],1.45 µM (active)
same,Potency,[4],1.45 µM (active)
same,Potency,[5],inactive
CCCn1c(=O)c2[nH]c(-c3ccc(OCC(=O)O)cc3)nc2n(CCC)c1=O,Potency,[1],inactive
same,Potency,[2],inactive
same,Potency,[3],inactive
same,Potency,[4],inactive
same,Potency,[5],inactive
CC(C)[C@@H](CS(=O)(=O)C(C)C)N1C(=O)[C@@](C)(CC(=O)O)C[C@H](c2cccc(Cl)c2)[C@H]1c1ccc(Cl)cc1,Potency,[1],inactive
same,Potency,[2],15.1 µM (active)
same,Potency,[3],1.15 µM (active) and 833 nM (active)
same,Potency,[4],515 nM (active) and 662 nM (active)
same,Potency,[5],inactive
CCCN1CCN(c2ccc(C(=O)NC3(C(=O)NCC#N)CCCCC3)cc2)CC1,Potency,[1],inactive
same,Potency,[2],inactive
same,Potency,[3],inactive
same,Potency,[4],inactive
same,Potency,[5],inactive
COc1cc(N2CCOCC2)ccc1Nc1ncc(Cl)c(Nc2ccccc2NS(C)(=O)=O)n1,Potency,[1],15.1 µM (active)
same,Potency,[2],inactive
same,Potency,[3],1.15 µM (active)
same,Potency,[4],1.83 µM (active)
same,Potency,[5],inactive
Cc1onc(C(=O)N2CCN(C(c3ccc(Cl)cc3)c3ccc(Cl)cc3)CC2)c1[N+](=O)[O-],Potency,[1],inactive
same,Potency,[2],5.35 µM (active)
same,Potency,[3],0.23 µM (active)
same,Potency,[4],0.145 µM (active)
same,Potency,[5],inactive
COc1ccc(CC2NCCc3c2[nH]c2ccc(C)cc32)cc1OC (configuration not stated),Potency,[1],0.239 µM (active)
same,Potency,[2],10.7 µM (active)
same,Potency,[5],inactive
C=C(F)c1sc(CNCCCNc2cc(=O)c3ccccc3[nH]2)c(C)c1Br,Potency,[1],1.07 µM (active)
same,Potency,[2],2.13 µM (active)
same,activity,[6],-1.13%
same,"activity change, negative = inhibition",[7],-1.39%
same,activity,[8],-33.7%
same,activity,[9],-2.47%
same,Potency,[5],inactive
CCN(CC)Cc1ccc(C(=O)N(CCc2ccccc2OC)[C@@H]2CCNC2)cc1,Potency,[1],13.5 µM (active)
same,Potency,[2],inactive
same,Potency,[10],inactive
same,Potency,[5],inactive
CC(=O)NC[C@H]1CN(c2ccc(N3CCN(C(=O)CO)CC3)c(F)c2)C(=O)O1,Potency,[1],inactive
same,Potency,[2],inactive
same,Potency,[5],inactive
NC(=O)c1cccc2cn(-c3ccc(C4CCCNC4)cc3)nc12 (configuration not stated),Potency,[1],inactive
same,Potency,[3],3.25 µM (active)
same,Potency,[4],2.05 µM (active)
O=C1CCC(c2ccccc2)(C2CCN(Cc3ccc(I)cc3)CC2)C(=O)N1 (configuration not stated),Potency,[1],13.5 µM (active)
same,Potency,[2],inactive
same,Potency,[5],inactive
CNC(=O)c1cc(Oc2ccc3nc(N[C@@H]4CCCC[C@H]4O)sc3c2)ccn1,Potency,[1],16.9 µM (active)
same,Potency,[2],8.49 µM (active)
same,Potency,[5],inactive
CN(C)CCn1cc(S(=O)(=O)c2cccc(F)c2)c2cccnc21,Potency,[1],21.3 µM (active)
same,Potency,[2],inactive
same,Potency,[4],inactive
same,Potency,[5],inactive
CC[C@@](C)(Nc1ccnc(-c2c[nH]c3ncccc23)n1)C(=O)NCC(F)(F)F,Potency,[1],16.9 µM (active)
same,Potency,[2],21.3 µM (active)
same,Potency,[5],inactive
O=C(CCc1ccccc1)N1CCC(O)(Cn2cnc3cc(Cl)ccc3c2=O)CC1,Potency,[1],4.25 µM (active)
same,Potency,[2],10.7 µM (active)
same,Potency,[5],inactive
C[C@@H]1COCCN1c1cc(C2(S(C)(=O)=O)CC2)nc(-c2cccc3[nH]ccc23)n1,Potency,[1],inactive
same,Potency,[3],0.515 µM (active)
same,Potency,[4],0.459 µM (active)
CNS(=O)(=O)CC1CCC(N(C)c2ncnc3[nH]ccc23)CC1 (configuration not stated),Potency,[1],inactive
same,Potency,[2],inactive
same,activity,[6],-6.68%
same,"activity change, negative = inhibition",[7],-4.35%
same,activity,[8],-58.2%
same,activity,[9],-84.3%
same,Potency,[5],inactive
CCN1CCN(Cc2ccc(NC(=O)c3ccc(C)c(/C=C/c4cnc5[nH]ccc5c4OC)c3)cc2C(F)(F)F)CC1,Potency,[1],6.74 µM (active)
same,Potency,[2],12 µM (active)
same,Potency,[3],129 nM (active) and 1.05 µM (active)
same,Potency,[5],inactive
COc1cc(O)c([C@@H](CC(=O)N2CC(C)CC(C)C2)c2ccc3c(c2)OCO3)c(OC)c1 (some centres not stated),Potency,[1],19 µM (active)
same,Potency,[2],1.34 µM (active)
same,Potency,[4],inactive
same,Potency,[5],inactive
CC(C)(C)NS(=O)(=O)c1cncc(-c2cc(F)c3nc(N)nn3c2)c1,Potency,[1],inactive
same,Potency,[2],inactive
same,Potency,[5],inactive
N#Cc1cnc2cnc(NCc3cccnc3)cc2c1Nc1ccc(F)c(Cl)c1,Potency,[1],0.756 µM (active)
same,Potency,[2],1.2 µM (active)
same,activity,[6],-10.6%
same,"activity change, negative = inhibition",[7],-3.05%
same,activity,[8],-57.3%
same,activity,[9],-6.2%
same,Potency,[5],inactive
CS(=O)(=O)c1ccc([C@H](CC2CCCC2)C(=O)Nc2nccs2)cc1,Potency,[1],10.7 µM (active)
same,Potency,[2],6.01 µM (active)
same,Potency,[5],inactive
Cc1noc(-c2ccc(-c3ccc(CC(=O)O)cc3)cc2)c1NC(=O)O[C@H](C)c1ccccc1,Potency,[1],inactive
same,Potency,[2],13.5 µM (active)
same,Potency,[5],inactive
COC(=O)CC1CC(c2ccc(O)cc2)=NO1 (configuration not stated),Potency,[1],inactive
same,Potency,[2],inactive
same,Potency,[3],inactive
same,Potency,[5],inactive
Cc1ccc(S(=O)(=O)n2ccc(-c3c(-c4ccc(Cl)cc4)noc3C)n2)cc1,Potency,[1],inactive
same,Potency,[2],5.35 µM (active)
same,Potency,[5],inactive
